The text below walks through data of PubChem BioAssay AID1851 (National Center for Advancing Translational Sciences (NCATS), 2009).

“And” between values parts separate entries of the source, which are not always exact repeats. Identical values can stand only once. In all, about 16,000 compounds went through this assay and about 5,700 (36%) were called active. Another 24% or so got no clear call; they are omitted. Some of the results follow. Values without a mark were called inactive. Calls follow the shape of the dose curve; as a rule, active = well fitted curve in the direction sought with a large enough effect; inconclusive = small, poorly fitted or top-dose-only effect, or effect the other way; inactive = no such curve, though single readings can be large or run the other way.

The AC50 is the concentration at which the activity in the assay is half-maximal.
% is scaled to controls: 0 for no effect and ±100 for the full control effect.

Chain of Cytochrome P450 1A2 (Homo sapiens) (P05177 whole entry, looked up): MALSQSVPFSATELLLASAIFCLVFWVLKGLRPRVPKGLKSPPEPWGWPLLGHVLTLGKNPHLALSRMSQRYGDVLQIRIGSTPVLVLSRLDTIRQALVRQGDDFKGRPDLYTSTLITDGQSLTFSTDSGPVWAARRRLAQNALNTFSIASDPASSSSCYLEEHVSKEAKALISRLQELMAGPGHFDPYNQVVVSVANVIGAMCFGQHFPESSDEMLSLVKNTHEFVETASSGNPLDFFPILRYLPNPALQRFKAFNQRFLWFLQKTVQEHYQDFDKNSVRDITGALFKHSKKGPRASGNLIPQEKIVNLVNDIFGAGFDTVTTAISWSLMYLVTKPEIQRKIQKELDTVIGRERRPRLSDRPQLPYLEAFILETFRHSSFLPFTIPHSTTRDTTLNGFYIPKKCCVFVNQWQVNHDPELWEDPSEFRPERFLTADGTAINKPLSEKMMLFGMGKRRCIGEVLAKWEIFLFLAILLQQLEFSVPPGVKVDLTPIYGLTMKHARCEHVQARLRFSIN

This assay addresses Cytochrome P450 1A2 (Homo sapiens) (UniProt P05177). Put plainly: Cytochrome panel assay with activity outcomes. The following applies: recombinant CYP, pro-luciferin dealkylation, luminescence, p450-cyp1a2; series mostly up to 57.1 µM; activity, negative = inhibition: at the top concentration.
On to `CN1CCC2(CC1)CCN(C(=O)Oc1ccccc1)CC2`, for which the “activity, negative = inhibition” value was 0.724%.

As for `CN(C)CCC(=O)[C@@]1(O)CC[C@H]2[C@H]3CC=C4C[C@@H](O)CC[C@]4(C)[C@H]3CC[C@]21C`, the activity, negative = inhibition was -5.71% [at 11.4 µM].

With `C[C@H](N)c1cccc(Cl)c1Cl`, the AC50 was 1.26 µM (active).

As for `O=C(Oc1ccccc1)N1CCC2(CCN(Cc3ccccc3)CC2)CC1`, the “activity, negative = inhibition” value was -8.29%.

`CN1C2CCC1CC(OC(=O)c1ccc(Cl)cc1)C2` (stereo not given): the “activity, negative = inhibition” value is 3.37%.

As for `N#Cc1ccc(CN2CCCC3(CCN(C(=O)Oc4ccccc4)CC3)C2)cc1`, the “activity, negative = inhibition” value is -6.6%.

For the compound `C[N+](C)(C)[C@H](Cc1c[nH]c(=S)[nH]1)C(=O)O`, the activity, negative = inhibition is -18.9% [at 11.4 µM].

Take `CC(=O)[C@@H]1CC[C@@H]2[C@@H]3CCC4=CC(=O)CC[C@@]4(C)[C@H]3CC[C@]21C`: the “activity, negative = inhibition” value was -7.19% [at 25.6 µM].

`c1ccc2cc(CC3=NCCN3)ccc2c1`: the “activity, negative = inhibition” value is 2.54%.

On to `N=C1c2ccccc2CN1NC(=O)c1ccc(F)cc1`, for which the “activity, negative = inhibition” value was -18%.

Regarding `C=CCn1c(O)c(C(C)=NCCCN2CCOCC2)c(=O)[nH]c1=O`, the “activity, negative = inhibition” value was -14.8%.

Turning to `CN1CC[C@@]2(CCCN(C(=O)c3ccco3)C2)C1`, the “activity, negative = inhibition” value is 7.97%.

Regarding `C/C(=C\C=C/[C@@H](C)C(=O)O)[C@H]1CN[C@H](C(=O)O)[C@@H]1CC(=O)O`, the “activity, negative = inhibition” value is -14.8%.

Turning to `CC(=O)O[C@@H]1CN2CCC1CC2`, the “activity, negative = inhibition” value is -10.4%.

As for `N#C/C(=C\c1ccc(O)c(O)c1)C(N)=S`, the AC50 is 12.6 µM (active) and 6.31 µM (active).

As for `Oc1ccc2c3c1O[C@H]1c4oc5ccccc5c4C[C@]4(O)[C@H](C2)N(CC2CC2)CC[C@@]314`, the “activity, negative = inhibition” value is -3.2%.

Regarding `O=c1oc(Cl)c(Cl)c2ccccc12`, the AC50 was 1 µM (active).

For the compound `Nc1ccc(S(=O)(=O)c2ccc(NCN3C(=O)NC(=O)C(=O)C3=O)cc2)cc1`, the activity, negative = inhibition is -12.8% [at 11.4 µM].

As for `O=C(O)C(O)(c1ccc(-c2ccccc2)cc1)c1ccc(-c2ccccc2)cc1`, the activity, negative = inhibition was -16.4% [at 11.4 µM].

On to `CCN1C[C@]2(C)CC[C@@H](O)[C@]34[C@@H]5CC6[C@@H](OC)C[C@@](O)([C@H]5[C@@H]6O)[C@@H](C[C@@H]23)[C@H]14`, for which the “activity, negative = inhibition” value was -9.03%.

In the case of `NC[C@H](CS(=O)(=O)O)c1ccc(Cl)cc1`, the “activity, negative = inhibition” value is -14.4%.

For `O=C(C[C@H](c1ccccc1)c1c(O)c2ccccc2oc1=O)c1ccccc1`, the activity, negative = inhibition is -12.6% [at 2.29 µM].

As for `OC1(c2ccc(Cl)cc2)CCN(Cc2c[nH]c3ccccc23)CC1`, the AC50 is 31.6 µM (active).

With `COc1cc(C(=O)OC2C[C@H]3CC[C@@H](C2)N3C)ccc1O` (stereo not given in full), the “activity, negative = inhibition” value is -0.206% [at 25.6 µM].

For `C1CCc2nnnn2CC1`, the “activity, negative = inhibition” value is 2.25%.

For `CCCCn1c(N)c(C(=O)NCc2cccs2)c2nc3ccccc3nc21`, the AC50 was 2.82 µM (active).

`O=NN(Cc1ccc(Cl)cc1)[C@@H](C(=O)O)c1ccccc1`: the AC50 was 5.01 µM (active).

As to `COC(=O)C(O)(c1c(C)[nH]c2ccccc12)C(F)(F)F` (stereo not given), the AC50 is 15.8 µM (active).

For the compound `NCC1(CC(=O)O)CCCCC1`, the AC50 result is “inactive”.

`CCCCCCCCCCCCCC(=O)O[C@H]1[C@@H](C)[C@@]2(O)[C@@H](C=C(CO)C[C@]3(O)C(=O)C(C)=C[C@@H]23)C2C(C)(C)[C@]21OC(C)=O` (stereo not given in full): the “activity, negative = inhibition” value was -12.3%.

Consider `c1ccc(N2CCC3(CCNCC3)CC2)nc1`, for which the “activity, negative = inhibition” value was -11.5%.

In the case of `CCCN1CC[C@@H]2c3cc(O)ccc3CC[C@H]21`, the “activity, negative = inhibition” value is -9.66%.

Turning to `C[C@@H]1O[C@H](OC2[C@@H](O)[C@H](O)C(O)[C@H](O)[C@H]2O)[C@@H](N)C[C@@H]1N=C(N)C(=O)O` (stereo not given in full), the “activity, negative = inhibition” value is 1.22% [at 2.29 µM].

Consider `O=C(c1ccccc1F)c1cn(CC(=O)N2CCOCC2)c2ccccc12`, for which the “activity, negative = inhibition” value was 0.466%.

Consider `CC(=O)[C@]1(O)CC[C@@H]2[C@H]3C[C@@H](C)C4=CC(=O)CC[C@@]4(C)[C@H]3[C@@H](O)C[C@]21C`, for which the activity, negative = inhibition was -1.99% [at 2.29 µM].

On to `C=C[C@@H]1CN2CC[C@H]1C[C@H]2[C@H](O)c1ccnc2ccccc12`, for which the “activity, negative = inhibition” value is -18.2% [at 11.4 µM].

Take `CCOC(=O)c1[nH]c(C)c(C(=O)N2CCC3(CC2)OCCO3)c1C`: the “activity, negative = inhibition” value was -26.6%.

Turning to `C[C@@H](N)Cn1ccc2cc(F)c(Cl)cc21`, the AC50 is 0.0501 µM (active).

In the case of `Cc1ccc(S(=O)(=O)N[C@@H](CCCCN)C(=O)CCl)cc1`, the “activity, negative = inhibition” value was 3.11%.

With `O=[N+]([O-])c1ccc(N2CCNCC2)cc1NCC1CCCO1` (stereo not given), the AC50 was 1.41 µM (active).

For the compound `Nc1nc(N)c(Cn2ccnc2)c(=O)[nH]1`, the “activity, negative = inhibition” value was -19.7% [at 11.4 µM].

Regarding `CO[C@H]1[C@H](O)[C@H](O[C@@H]2[C@H](Oc3cccc4c(O)c5c(=O)oc6ccc(C)c7c(=O)oc(c34)c5c67)O[C@@H](C)[C@H](O)[C@H]2O)O[C@@H](C)[C@@H]1O`, the activity, negative = inhibition is -16.6% [at 11.4 µM].

As to `NCCP(=O)(O)O`, the activity, negative = inhibition was -12.9% [at 11.4 µM].

`C=C(CC1(C(C)NP(=O)(c2ccccc2)c2ccccc2)CC1)c1ccccc1` (stereo not given): the AC50 is 15.8 µM (active).

In the case of `COc1ccccc1N1CCNCC1`, the “activity, negative = inhibition” value was -0.244%.
